The nature of test [1]: Stat Signaling Pathway (AID 446; active = well fitted curve in either direction with a large enough effect, not every such curve was filed as active;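 also: ME-180 cervical cancer cells given 40 pM IL-6 alongside compound; SIE-controlled beta-lactamase reporter measured as 460/530 nm FRET emission ratio; % is scaled to controls: 0 for no effect and ±100 for the full control effect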). Put shortly:
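FRET read-out (405 nm excitation, 460/530 nm emission) of a beta-lactamase reporter under a STAT-inducible element in ME-180 cervical carcinoma cells. Cells with compound receive 40 pM IL-6 for 5 h. Values are normalised to AC90 stimulation and AC90 JAK-inhibitor controls.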

Test [2] concerns the target Glucocorticoid receptor (Homo sapiens) (UniProt P04150). The experiment in a line: GR-GFP Redistribution (AID 450;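 active = compounds whose dose series gives a full or clear partial fitted curve of increased nuclear translocation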; also: potency is read from the fitted curve at half-maximal effect). The conditions noted are these: U2OS GR-GFP nuclear translocation, laser cytometry, 2 h.
For test [3] the target is unchanged. In words: GR-EFC Redistribution (AID 451; calls by dose curve; also: potency is read from the fitted curve at half-maximal effect). The conditions noted are these: CHO-K1 GR-EFC translocation, beta-gal luminescence, 2 h. Put shortly: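 CHO-K1 cells stably expressing nuclear-localized β-gal enzyme acceptor and GR fused C-terminally to the enzyme donor fragment; ligand-driven nuclear translocation restores β-gal by complementation. Compounds titrated up to 46 uM final, 2 h at 37 °C; luminescence read.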

Test [4] deals with Cytochrome P450 3A4 (Homo sapiens) (UniProt P08684). In words: qHTS Assay for Activators of Cytochrome P450 3A4 (AID 885). Also: nearly all actives have a fitted effect of over 65% in size. In outline: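 Luminescent readout of luciferin formed from 25 uM Luciferin-PPXE (KM level) by 20 nM CYP3A4 in 200 mM KPO4, with 60 min NADPH-driven reaction at room temperature after 10 min compound exposure. Ketoconazole (57 uM) defined 100% inhibition.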
Chain of Cytochrome P450 3A4 (Homo sapiens) (P08684 whole entry, looked up): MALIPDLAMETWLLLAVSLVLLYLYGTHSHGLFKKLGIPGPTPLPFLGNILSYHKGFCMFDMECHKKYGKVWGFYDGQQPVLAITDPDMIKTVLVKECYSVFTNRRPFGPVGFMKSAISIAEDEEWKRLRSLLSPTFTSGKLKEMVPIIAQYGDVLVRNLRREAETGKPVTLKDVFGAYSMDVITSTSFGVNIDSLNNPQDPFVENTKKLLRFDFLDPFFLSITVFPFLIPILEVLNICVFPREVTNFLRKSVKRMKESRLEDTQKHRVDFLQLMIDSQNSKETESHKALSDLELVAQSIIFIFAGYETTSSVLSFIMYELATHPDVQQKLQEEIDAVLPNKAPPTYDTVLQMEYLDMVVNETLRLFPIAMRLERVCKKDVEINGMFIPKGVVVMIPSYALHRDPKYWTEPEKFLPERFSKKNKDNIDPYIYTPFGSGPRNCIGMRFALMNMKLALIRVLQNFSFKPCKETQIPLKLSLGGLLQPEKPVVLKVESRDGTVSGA
(In general: Quantitative high-throughput screening tests each substance at several concentrations.)

Test [5] has as its target Cytochrome P450 2D6 (Homo sapiens) (UniProt P10635). In words: qHTS Assay for Inhibitors and Substrates of Cytochrome P450 2D6 (AID 891). Also: nearly all actives have a fitted effect of over 60% in size. Also: potency is read from the fitted curve at half-maximal effect.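 As to activity change, negative = inhibition: luciferin methyl ether substrate demethylated by CYP2D6 with NADPH regeneration; % is scaled to controls: 0 for no effect and ±100 for the full control effect.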 Put shortly:
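Luminescent read-out of luciferin formed by 5 nM human CYP2D6 demethylating 30 uM Luciferin-ME EGE (Km level) over 60 min at room temperature after NADPH regeneration addition. Data normalized to full inhibition by 1.43 uM quinidine.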

The target in test [6] is Cytochrome P450 1A2 (Homo sapiens) (UniProt P05177). In words: p450-cyp1a2 (AID 410; calls by dose curve; also: potency is read from the fitted curve at half-maximal effect;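 as to activity change, negative = inhibition: -100% = full effect of reference inhibitor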). Put shortly:
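Read-out is luminescence from luciferin produced by CYP1A2 demethylation of Luciferin-ME (100uM, at Km). Detection reagent stopped the 60 min NADPH-dependent reaction; signals were normalized to 57 uM furafylline.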

Test [7] addresses Mitogen-activated protein kinase 10 (Mus musculus) (UniProt Q61831). The experiment in a line: JNK3 AlphaScreen Assay (AID 530; active = well fitted curve in either direction with a large enough effect, not every such curve was filed as active;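 also: kinase came from lysate of stimulated human HepG2 cells; signal reports phosphorylation of biotinylated GST-cJun 1-79 at Ser73 with 10 µM ATP; % is scaled to controls: 0 for no effect and ±100 for the full control effect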). Put shortly: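 Biotinylated GST-cJun(1-79) served as substrate for JNK3 in HepG2 lysates stimulated with IL-1beta and TNF-alpha. ATP was 10 uM final, pH 7.6. Ser73 phosphorylation was quantified by AlphaScreen (680 nm excitation).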
(In general: In Alpha technology, singlet oxygen from a donor bead excites a nearby acceptor bead.)

Test [8] addresses 3',5'-cyclic-AMP phosphodiesterase 4B (Homo sapiens) (UniProt Q07343). The experiment in a line: qHTS Assay for Inhibitors of PDE-IV (AID 607; active = well fitted activation curve with a large enough effect in the main read-out, with a control signal flat, not every such curve was filed as active; also: % of control where 0% means no effect). Put shortly:
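Cell-based read-out of cAMP via a modified cyclic nucleotide-gated channel and membrane potential dye (535/590 nm) in HEK293 cells expressing PDE4 endogenously. Compounds tested up to 22.9 uM final; 100 uM RO 20-1724 reference.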

Test [9] deals with Cytochrome P450 2C9 (Homo sapiens) (UniProt P11712). In words: qHTS Assay for Inhibitors and Substrates of Cytochrome P450 2C9 (AID 883). Also: % is scaled to controls: 0 for no effect and ±100 for the full control effect; nearly all actives have a fitted effect of over 60% in size. In outline:
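Human CYP2C9 (10nM) hydroxylated Luciferin-H (100uM, at its KM) to luciferin in 25mM KPO4. Compound was preincubated 10 min at 37C, then NADPH regeneration started a 60 min reaction at 37C. Luminescence was read after detection reagent, normalized to 57uM sulphaphenazole.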

Test [10] concerns the target Cytochrome P450 2C19 (Homo sapiens) (UniProt P33261). The experiment in a line: qHTS Assay for Inhibitors and Substrates of Cytochrome P450 2C19 (AID 899). Also: % is scaled to controls: 0 for no effect and ±100 for the full control effect; nearly all actives have a fitted effect of over 60% in size. In outline: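 Human CYP2C19 (5nM) with Luciferin-H EGE at 10uM (its KM) in 50mM KPO4 was preincubated with compound for 10 min at 37C. NADPH regeneration started a 60 min 37C reaction. Luciferin was read by luminescence, normalized to 57uM ketoconazole.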

Test [11] can be described thus: NFAT Signaling Pathway (AID 444; active = well fitted curve in either direction with a large enough effect, not every such curve was filed as active;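 also: carbachol stimulus at about its EC50 of 1 µM final; % is scaled to controls: 0 for no effect and ±100 for the full control effect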). Particulars: Jurkat NFAT-bla M1, carbachol, beta-lactamase ratio, 5 h; at 17.2 µM (top of the series) unless noted. Put shortly: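 Jurkat cells carrying an NFAT-driven β-lactamase reporter and co-transfected muscarinic M1 receptor were treated with compound plus carbachol (1 uM final, an EC50 level) for 5 h at 37 °C. CCF4 loading followed for 1 h at RT; 460/530 nm ratio gave %activity.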

Unmarked numbers belong to inactive results. Results filed as inconclusive are left out. The source made the active and inactive calls. Unless noted, calls follow the shape of the dose curve; as a rule, active = well fitted curve in the direction sought with a large enough effect; inconclusive = small, poorly fitted or top-dose-only effect, or another doubt; inactive = no such curve, though single readings can be large; an effect the other way counts as inactive or inconclusive. Bounds are passed on as bounds.

Chain of Cytochrome P450 2D6 (Homo sapiens) (P10635 whole entry, looked up): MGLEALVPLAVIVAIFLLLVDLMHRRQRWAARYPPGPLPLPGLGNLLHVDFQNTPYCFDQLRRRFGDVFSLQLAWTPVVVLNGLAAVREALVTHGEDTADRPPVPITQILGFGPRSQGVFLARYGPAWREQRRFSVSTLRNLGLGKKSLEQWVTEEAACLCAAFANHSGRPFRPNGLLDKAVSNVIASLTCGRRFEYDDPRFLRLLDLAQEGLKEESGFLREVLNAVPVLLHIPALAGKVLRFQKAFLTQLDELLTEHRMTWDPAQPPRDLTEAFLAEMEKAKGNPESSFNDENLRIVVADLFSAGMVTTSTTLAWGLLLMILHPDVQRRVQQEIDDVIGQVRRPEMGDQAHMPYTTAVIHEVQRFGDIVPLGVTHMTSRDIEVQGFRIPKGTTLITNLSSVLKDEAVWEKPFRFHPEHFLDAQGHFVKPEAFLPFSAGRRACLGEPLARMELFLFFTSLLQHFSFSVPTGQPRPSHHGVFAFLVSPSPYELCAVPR
Chain of Cytochrome P450 1A2 (Homo sapiens) (P05177 whole entry, looked up): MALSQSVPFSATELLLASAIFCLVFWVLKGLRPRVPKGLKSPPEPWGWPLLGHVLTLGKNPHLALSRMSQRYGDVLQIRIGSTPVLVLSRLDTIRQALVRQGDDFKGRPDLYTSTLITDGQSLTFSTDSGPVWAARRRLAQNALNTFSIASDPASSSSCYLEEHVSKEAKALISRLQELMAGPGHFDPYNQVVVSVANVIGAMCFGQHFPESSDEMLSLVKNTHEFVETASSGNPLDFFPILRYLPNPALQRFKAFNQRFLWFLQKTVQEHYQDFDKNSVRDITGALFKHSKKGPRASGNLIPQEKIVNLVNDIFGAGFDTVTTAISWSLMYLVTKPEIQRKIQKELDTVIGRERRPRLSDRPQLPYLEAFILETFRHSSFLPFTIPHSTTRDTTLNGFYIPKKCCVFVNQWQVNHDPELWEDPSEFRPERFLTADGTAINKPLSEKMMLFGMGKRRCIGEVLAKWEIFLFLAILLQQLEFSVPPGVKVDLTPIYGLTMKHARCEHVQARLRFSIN
Chain of Cytochrome P450 2C19 (Homo sapiens) (P33261 whole entry, looked up): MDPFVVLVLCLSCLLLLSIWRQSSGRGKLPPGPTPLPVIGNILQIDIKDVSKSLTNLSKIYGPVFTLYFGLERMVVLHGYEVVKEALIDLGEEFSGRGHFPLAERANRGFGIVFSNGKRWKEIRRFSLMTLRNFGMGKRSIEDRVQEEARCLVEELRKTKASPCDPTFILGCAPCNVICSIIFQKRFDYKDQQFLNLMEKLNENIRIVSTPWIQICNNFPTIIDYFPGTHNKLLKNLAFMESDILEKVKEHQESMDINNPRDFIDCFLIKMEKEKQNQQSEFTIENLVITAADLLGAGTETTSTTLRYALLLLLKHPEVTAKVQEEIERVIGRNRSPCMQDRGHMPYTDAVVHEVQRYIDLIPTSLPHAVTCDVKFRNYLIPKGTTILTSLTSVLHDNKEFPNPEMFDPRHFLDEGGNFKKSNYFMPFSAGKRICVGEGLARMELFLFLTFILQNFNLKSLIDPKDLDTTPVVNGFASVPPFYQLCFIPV
Chain of 3',5'-cyclic-AMP phosphodiesterase 4B (Homo sapiens) (Q07343 whole entry, looked up): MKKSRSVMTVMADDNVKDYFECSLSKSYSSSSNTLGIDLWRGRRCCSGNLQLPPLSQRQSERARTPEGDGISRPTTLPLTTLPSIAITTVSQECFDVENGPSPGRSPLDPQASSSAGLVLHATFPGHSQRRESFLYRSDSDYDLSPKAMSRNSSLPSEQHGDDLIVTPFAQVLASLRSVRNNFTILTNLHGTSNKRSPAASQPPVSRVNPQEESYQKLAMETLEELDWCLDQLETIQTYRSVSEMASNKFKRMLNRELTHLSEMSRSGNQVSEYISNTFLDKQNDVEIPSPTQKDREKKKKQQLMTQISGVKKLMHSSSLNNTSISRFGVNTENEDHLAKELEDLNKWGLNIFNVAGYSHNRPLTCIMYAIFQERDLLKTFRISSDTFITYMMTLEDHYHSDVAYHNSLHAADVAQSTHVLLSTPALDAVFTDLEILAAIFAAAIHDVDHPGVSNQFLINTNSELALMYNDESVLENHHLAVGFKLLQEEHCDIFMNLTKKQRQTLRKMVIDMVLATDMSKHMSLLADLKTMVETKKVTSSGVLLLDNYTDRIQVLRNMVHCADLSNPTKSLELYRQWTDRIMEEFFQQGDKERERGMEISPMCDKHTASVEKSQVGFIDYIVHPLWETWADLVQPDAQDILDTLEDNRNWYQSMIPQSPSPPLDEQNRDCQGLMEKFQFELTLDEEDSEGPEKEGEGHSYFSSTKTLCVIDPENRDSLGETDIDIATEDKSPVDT
Chain of Cytochrome P450 2C9 (Homo sapiens) (P11712 whole entry, looked up): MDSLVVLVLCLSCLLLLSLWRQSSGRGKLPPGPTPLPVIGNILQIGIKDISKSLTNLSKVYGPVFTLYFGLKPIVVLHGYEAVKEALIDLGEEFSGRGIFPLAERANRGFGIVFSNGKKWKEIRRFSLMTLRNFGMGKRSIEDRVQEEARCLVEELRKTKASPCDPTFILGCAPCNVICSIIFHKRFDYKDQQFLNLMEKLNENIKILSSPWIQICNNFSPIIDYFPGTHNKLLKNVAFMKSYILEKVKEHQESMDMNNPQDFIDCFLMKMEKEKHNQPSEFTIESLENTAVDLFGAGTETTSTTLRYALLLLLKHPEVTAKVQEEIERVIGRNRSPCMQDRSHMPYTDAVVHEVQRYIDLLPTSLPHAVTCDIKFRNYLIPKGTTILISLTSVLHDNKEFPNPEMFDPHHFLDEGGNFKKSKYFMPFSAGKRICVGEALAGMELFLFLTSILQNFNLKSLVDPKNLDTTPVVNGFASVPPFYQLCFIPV
Chain of Glucocorticoid receptor (Homo sapiens) (P04150 whole entry, looked up, the tested form may be a part): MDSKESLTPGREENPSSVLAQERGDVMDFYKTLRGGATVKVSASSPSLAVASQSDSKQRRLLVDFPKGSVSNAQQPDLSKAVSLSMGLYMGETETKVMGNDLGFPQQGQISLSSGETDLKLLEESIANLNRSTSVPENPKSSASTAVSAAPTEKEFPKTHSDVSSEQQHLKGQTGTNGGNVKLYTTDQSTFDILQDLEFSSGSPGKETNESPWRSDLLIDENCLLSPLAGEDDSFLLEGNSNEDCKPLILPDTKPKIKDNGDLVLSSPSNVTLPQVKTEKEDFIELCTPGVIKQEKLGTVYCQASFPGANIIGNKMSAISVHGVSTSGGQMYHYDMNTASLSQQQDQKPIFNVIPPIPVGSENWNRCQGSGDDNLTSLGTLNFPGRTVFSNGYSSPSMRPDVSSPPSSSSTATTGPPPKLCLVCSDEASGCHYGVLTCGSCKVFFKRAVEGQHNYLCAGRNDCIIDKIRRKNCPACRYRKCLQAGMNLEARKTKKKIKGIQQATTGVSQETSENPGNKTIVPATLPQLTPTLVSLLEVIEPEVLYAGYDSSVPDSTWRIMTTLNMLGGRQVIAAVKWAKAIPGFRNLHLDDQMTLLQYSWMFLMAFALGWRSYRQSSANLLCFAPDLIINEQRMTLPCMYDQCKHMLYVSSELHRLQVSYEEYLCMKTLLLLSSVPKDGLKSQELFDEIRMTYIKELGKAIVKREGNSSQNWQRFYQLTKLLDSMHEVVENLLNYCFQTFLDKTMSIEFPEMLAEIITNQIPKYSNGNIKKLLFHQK

As to `COc1ccc2[nH]c3c(c2c1)CCN=C3C`, the call in test [1] was inactive. Moreover, the Potency was over 20.6 µM in test [2], over 20.6 µM in test [3] and 0.631 µM (active) in test [5]. For the same compound, in test [4], the Potency result is “inactive”.
Consider `NCC[Se][Se]CCN`, for which the Potency was 3.16 µM (active) in test [6], over 46 µM in test [2] and over 9.22 µM in [3]. In addition, the result in test [1] and in test [8] was inactive. Also, in test [7], the activity change, negative = inhibition was -20.9% [at 11.4 µM].
Turning to `COC[C@@H]1OC(=O)c2coc3c2[C@]1(C)C1=C(C3=O)[C@H]2CCC(=O)[C@]2(C)C[C@@H]1OC(C)=O`, the Potency in [2] and in test [3] was over 46 µM throughout. The call in [8] was inactive. In addition, the Potency entry in test [9], in [5] and in test [10] was “inactive” each time.
On to `CN1CC=C2C(C#N)=C(N)C(C#N)(C#N)C(c3ccncc3)C2C1` (centres undefined), for which the compound was classed as inactive in test [1]. In addition, the Potency in [2] was over 20.6 µM.
Take `C/C=C1\C[C@H](C)[C@](O)(CO)C(=O)OCC2=CCN3CC[C@@H](OC1=O)[C@@H]23`: the Potency result in [6], in [9], in test [5] and in test [10] was “inactive” in each case. Further, the Potency in [2] and in [3] was over 46 µM in each case. In addition, the compound was classed as inactive in [7].
For the compound `CCOc1ccccc1-n1c(O)c(C=Nc2c(C)n(C)n(-c3ccccc3)c2=O)c(=O)[nH]c1=O`, in test [1], the result was inactive. In addition, in [2], the Potency is over 20.6 µM.
Consider `CCOC(=O)c1cc(C)n(CCc2cnc[nH]2)c1C`, for which the compound was classed as inactive in test [1]. In addition, the Potency in test [2] was over 20.6 µM.
Consider `Nc1c(C(=O)NCc2ccco2)c2nc3ccccc3nc2n1CCN1CCCCC1`, for which the Potency in test [2] was over 20.6 µM.
As to `CCCCCCCCCCCCCC(=O)O[C@H]1[C@@H](C)[C@@]2(O)[C@@H](C=C(CO)C[C@]3(O)C(=O)C(C)=C[C@@H]23)C2C(C)(C)[C@]21OC(C)=O` (some centres undefined), the Potency result in test [6] and in [4] was “inactive” each time. In addition, the Potency in test [2] and in [3] was over 46 µM throughout. In [7], the result was inactive.
As for `CCN1C[C@@]2(C)CC[C@H](O)[C@@]34[C@@H]5C[C@H]6[C@H](O)[C@@H]5[C@](O)(C[C@@H]6OC)[C@H](C[C@@H]23)[C@H]14`, the Potency entry in test [6], in test [9], in test [5] and in [10] was “inactive” in each case. For the same compound, the Potency in test [2] and in test [3] was over 46 µM each time. Besides, the compound was classed as inactive in test [7].
With `Cc1c(N=Cc2c(O)n(Cc3ccco3)c(=O)[nH]c2=O)c(=O)n(-c2ccccc2)n1C`, the call in [1] was inactive. Further, in test [2], the Potency is over 20.6 µM.
Regarding `CN1C[C@H](CO)C=C2c3cccc4[nH]cc(c34)C[C@H]21`, the Potency in test [6] is 1 µM (active); in test [2] it was over 46 µM; in test [3], over 46 µM; in test [5], 0.0251 µM (active). Moreover, the compound was called inactive in test [7] and in [8].
As for `COc1ccc(C[C@@H]2NC[C@H](O)[C@H]2OC(C)=O)cc1`, the Potency result in test [6], in test [9] and in [10] was “inactive” in each case. For the same compound, the Potency in test [2] and in [3] was over 46 µM throughout. The compound was called inactive in test [7] and in test [8].
Consider `CC(C)(C)[C@@]1(O)C[C@@H]2OC(=O)C[C@@]23C(=O)O[C@H]2OC(=O)[C@@H](O)[C@]231`, for which the Potency entry in test [6], in [9], in test [5] and in [10] was “inactive” each time. Also, the Potency in test [2] and in test [3] was over 46 µM each time. In addition, the call in test [7] and in test [8] was inactive.
On to `CN1[C@@H]2CC[C@H]1CC(O[C@@H](c1ccccc1)c1ccccc1N)C2` (some centres undefined), for which the Potency in test [2] and in test [3] was over 46 µM throughout. Further, the call in test [7] and in test [8] was inactive. The Potency entry in [9] and in test [4] was “inactive” throughout.
On to `CC(=O)N1C[C@@H]2C[C@H](C1)c1cccc(=O)n1C2`, for which the Potency entry in test [6], in [9], in test [5] and in test [10] was “inactive” each time. Besides, the Potency in test [2] and in test [3] was over 46 µM throughout. Further, the call in test [7] and in test [8] was inactive.
Regarding `C=CCN1C[C@@H](C)N([C@H](c2ccc(C(=O)N(CC)CC)cc2)c2cccc(OC)c2)C[C@H]1C`, the Potency in test [3] is over 46 µM. Further, the outcome in test [7] and in test [8] was inactive. Besides, the Potency result in [4] is “inactive”.
As for `CC(C)(C)NC[C@H](O)c1ccccc1Cl`, in test [6], the Potency entry is “inactive”. In addition, the activity change, negative = inhibition in test [11] is -15.3% [at 38 µM]. The Potency in test [2] and in test [3] was over 46 µM in each case. For the same compound, in test [8], the compound was called inactive.
As to `CC(C)[C@H]1C(=O)N2CCC[C@H]2[C@]2(O)O[C@](NC(=O)[C@@H]3C=C4c5cccc6[nH]cc(c56)C[C@H]4N(C)C3)(C(C)C)C(=O)N12`, the call in test [1] was inactive. Besides, the Potency in [2] was over 20.6 µM.
As for `CCC(=NCCOc1ccc(Cl)cc1)c1c(O)n(C)c(=O)n(C)c1=O`, in test [1], the result was inactive. In test [2], the Potency was over 20.6 µM.
Consider `Ic1ccccc1CN[C@@H]1C2CCN(CC2)[C@H]1C(c1ccccc1)c1ccccc1`, for which the Potency was 12.6 µM (active) in test [6], over 46 µM in test [2], over 46 µM in test [3] and 0.0631 µM (active) in test [5]. Also, the activity change, negative = inhibition in test [11] is -6.46% [at 38 µM]. In addition, the result in test [7] was inactive. Besides, the Potency result in [4] is “inactive”.
For the compound `C=C[C@@H]1CN2CC[C@H]1C[C@H]2[C@@H](O)c1ccnc2ccccc12`, the Potency entry in [6], in test [9] and in [10] was “inactive” each time. Also, the Potency in test [2] was over 46 µM; in test [3] it was over 46 µM; in [5], 0.1 µM (active). Further, the compound was classed as inactive in test [7].
Turning to `CCCC[N+]1(C)[C@@H]2CC(OC(=O)[C@@H](CO)c3ccccc3)C[C@H]1[C@H]1O[C@H]12` (some centres undefined), in [6], the Potency result was “inactive”. Besides, the compound was classed as inactive in [1] and in test [8]. Besides, the Potency in [2] and in [3] was over 46 µM throughout.
Turning to `C=C(C)[C@@H]1CN[C@H](C(=O)O)[C@H]1CC(=O)O`, the Potency result in [6], in [9], in test [5] and in test [10] was “inactive” each time. Further, in [11], the activity change, negative = inhibition is 0.349% [at 38 µM]. Besides, the Potency in test [3] is over 46 µM. Also, in test [8], the result was inactive.

Values taken from PubChem BioAssay (NCATS).
